Reference: PubChem BioAssay (Tox21)
Records with an inconclusive call do not appear. Entries that show only a call come without a potency. Values without a mark were called inactive. Calls of active or inactive are those of the source. Calls follow the shape of the dose curve; as a rule, active = well fitted activation curve with a large enough effect in the signal ratio in the repeat runs (not every such curve was filed as active); inconclusive = weak or mixed curves, or effect the other way; inactive = no such curve, though single readings can be large or run the other way; the % refers to the signal ratio.

target: Peroxisome proliferator-activated receptor gamma (Homo sapiens) (UniProt P37231); test: qHTS assay to identify small molecule agonists of the peroxisome proliferator-activated receptor gamma (PPARg) signaling pathway (AID 743094); details: HEK293H PPARg-UAS-bla, beta-lactamase FRET ratio, 17 h; series mostly up to 57 µM
Method in brief: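 Beta-lactamase FRET fluorescence was the read-out after a 1 h room-temperature substrate step, following 17 h compound treatment at 37C of HEK293H cells expressing a UAS-driven bla reporter responsive to PPARg.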

Chain of Peroxisome proliferator-activated receptor gamma (Homo sapiens) (P37231 whole entry, looked up): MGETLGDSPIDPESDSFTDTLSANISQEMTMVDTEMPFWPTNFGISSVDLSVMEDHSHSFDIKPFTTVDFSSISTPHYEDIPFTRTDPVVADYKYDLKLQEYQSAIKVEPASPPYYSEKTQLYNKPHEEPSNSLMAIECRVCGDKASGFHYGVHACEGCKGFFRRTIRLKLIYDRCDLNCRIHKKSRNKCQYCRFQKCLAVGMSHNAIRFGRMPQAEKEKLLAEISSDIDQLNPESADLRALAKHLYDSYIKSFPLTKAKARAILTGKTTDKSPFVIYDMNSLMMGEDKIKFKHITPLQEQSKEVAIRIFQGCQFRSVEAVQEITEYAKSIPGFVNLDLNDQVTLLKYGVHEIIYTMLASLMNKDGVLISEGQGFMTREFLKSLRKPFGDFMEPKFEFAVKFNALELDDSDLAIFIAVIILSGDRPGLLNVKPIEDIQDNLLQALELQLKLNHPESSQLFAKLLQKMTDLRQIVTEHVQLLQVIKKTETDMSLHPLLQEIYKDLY

Row | SMILES | Potency | activation
1 | c1ccc(SSc2ccccc2)cc1 | inactive | –
2 | Cl[Si](Cl)(c1ccccc1)c1ccccc1 | inactive | –
3 | Cc1cc(C(C)(C)C)cc(C)c1CC1=NCCN1 | inactive | –
4 | CC(C)OC(=O)C(O)(CC(=O)O)CC(=O)O | inactive | –
5 | C[C@@H](O)[C@H](N)C(=O)O | inactive | –
6 | OC/C=C/CO | inactive | –
7 | C1CCC(SSC2CCCCC2)CC1 | inactive | –
8 | C=Cc1ccccc1C=C | inactive | –
9 | CCOC(=O)Cn1cccc1-c1nc(-c2ccc(OC)cc2)c(-c2ccc(OC)cc2)s1 | inactive | –
10 | CN(C)Cc1ccccc1O | inactive | –
11 | O=[N+]([O-])c1ccc(O)cc1C(F)(F)F | inactive | –
12 | O=C(O)[C@H](O)[C@@H](O)[C@H](O[C@@H]1O[C@H](CO)[C@H](O)[C@H](O)[C@H]1O)[C@H](O)CO | inactive | –
13 | O=C(O)O | – | -5.02% [at 7.08 µM]
14 | C[C@H]1NCc2cc(-c3ccc4c(=O)c(C(=O)O)cn(C5CC5)c4c3OC(F)F)ccc21 | inactive | –
15 | CC(C)(c1cc(Br)c(OCC(Br)CBr)c(Br)c1)c1cc(Br)c(OCC(Br)CBr)c(Br)c1 (configuration not stated) | inactive | –
16 | O=C(O)c1cccc(C(F)(F)F)c1 | inactive | –
17 | CCCCCCOC(=O)C(C)CC (configuration not stated) | inactive | –
18 | Clc1ccnc(Cl)n1 | inactive | –
19 | CN1CCCCC1CCN1c2ccccc2Sc2ccc(S(C)=O)cc21 (configuration not stated) | inactive | –
20 | Cc1cc(C(C)(C)C)c(O)c(C)c1Cn1c(=O)n(Cc2c(C)cc(C(C)(C)C)c(O)c2C)c(=O)n(Cc2c(C)cc(C(C)(C)C)c(O)c2C)c1=O | inactive | –
21 | Cc1ccc(-c2ccccc2)cc1 | inactive | –
22 | C=C(C)C(=O)OCCCCCCCCCC | inactive | –
